Our source for the efficacy values is PubChem BioAssay (NCATS).

Entries with a potency or affinity are not part of this list. Unmarked numbers belong to inactive results. The rule behind the calls is not given here.
Note: 0% is about no effect.

The conditions of this assay: Ebola virus entry assay, green fluorescence channel.
For the compound `CCCCOc1ccc(C(=O)CCN2CCCCC2)cc1`, the efficacy was 94.7%.
In the case of `OCCN1CCN(CCCN2c3ccccc3C=Cc3ccccc32)CC1`, the efficacy was 49.7%.
Take `COc1cc2c(cc1OC)-c1cc(=Nc3c(C)cc(C)cc3C)n(C)c(=O)n1CC2`: the efficacy was 20.5%.
The same measure for `CN1CCC(=C2c3ccccc3CCc3cccnc32)CC1`: 39.6%.
For `COC(=O)[C@H]1[C@H]2C[C@@H]3c4[nH]c5cc(OC)ccc5c4CCN3C[C@H]2C[C@@H](OC(=O)COc2ccc(OC)cc2)[C@@H]1OC`, the efficacy is 21%.
In the case of `N/C(=N\N=C\c1ccc(Cl)cc1)N/N=C/c1ccc(Cl)cc1` it was -188%; in that of `O=C(c1ccc(F)cc1)C1CCN(CCn2c(=S)[nH]c3ccccc3c2=O)CC1`, 48.9%; in that of `Cc1nc2sccn2c(=O)c1CCN1CCC(=C(c2ccc(F)cc2)c2ccc(F)cc2)CC1`, 82.1%.
Turning to `Cc1cc(C(C)(C)C)c(O)c(C)c1CC1=NCCN1`, the efficacy was 52%.
The same measure for `CN1CCC(=C2c3ccccc3CC(=O)c3sccc32)CC1`: 93.4%; for `CCOC(=O)N1CCC(Nc2ccc(Cl)cc2N)CC1`: 119%; for `Clc1ccc(Cn2c(CN3CCCC3)nc3ccccc32)cc1`: 99.2%.
As to `O=C(O)c1cn(-c2ccc(F)cc2)c2cc(N3CCNCC3)c(F)cc2c1=O`, the efficacy was 23.7%.
Take `Cc1ccc2c(Br)cc(Br)c(O)c2n1`: the efficacy was 99.5%.
As to `CC1=C(C)C(=O)C(C(CCCCCC(=O)O)c2ccccc2)=C(C)C1=O` (centres undefined), the efficacy was 61.1%.
`C[C@@H](C1=C(CCN(C)C)Cc2ccccc21)c1ccccn1`: the efficacy is 89%.
As to `Nc1c2c(nc3ccccc13)CCCC2`, the efficacy was 49.8%.
For the compound `CN(C)C(=S)SC(=S)N(C)C`, the efficacy was -50.4%.
For `Cc1cccc(CN2CCN(C(c3ccccc3)c3ccc(Cl)cc3)CC2)c1` (centres undefined), the efficacy was 38.6%.
As for `CCCCN(CCCC)CC(O)c1cc(Cl)cc2c1-c1ccc(Cl)cc1/C2=C/c1ccc(Cl)cc1` (centres undefined), the efficacy is 120%.
`CCCCCCCCOc1ccccc1C(=O)Nc1ccc(C(=O)OCC[N+](C)(CC)CC)cc1`: the efficacy is -202%.
In the case of `Cc1c(C(=O)NN2CCCCC2)nn(-c2ccc(Cl)cc2Cl)c1-c1ccc(Cl)cc1` it was 55.3%; in that of `OC(CCN1CCCCC1)(c1ccccc1)c1ccccc1`, 36.7%.
`CN(C)CCOC1=Cc2ccccc2Sc2ccc(Cl)cc21`: the efficacy is 46.9%.
In the case of `CCN(CC)CCOc1ccc(C(O)(Cc2ccc(Cl)cc2)c2ccc(C)cc2)cc1` (centres undefined), the efficacy is -145%.
`CCCCCN=C(N)N/N=C/c1c[nH]c2ccc(OC)cc12`: the efficacy was -150%.
Turning to `C[C@@H](CN(C)C)CN1c2ccccc2Sc2ccccc21`, the efficacy is 66.9%.
On to `CCCCc1ccc2nc(NC(=O)OC)[nH]c2c1`, for which the efficacy was 19%.
For `c1ccc2c(c1)CCc1ccccc1N2`, the efficacy was -29.2%.
As to `COc1ccc(CCN(C)CCCC(C#N)(c2cc(OC)c(OC)c(OC)c2)C(C)C)cc1OC` (centres undefined), the efficacy was 75%.
For the compound `CC(CC1c2ccccc2CCc2ccccc21)CN(C)C` (centres undefined), the efficacy was 28.4%.
In the case of `CN(C)CCN(Cc1ccc(Cl)cc1)c1ccccn1`, the efficacy is 58.3%.
On to `CCN(CC)CCOc1ccccc1C(=O)CCc1ccccc1`, for which the efficacy was 42.3%.
As to `CN(C)CCOC(c1ccccc1)c1ccc(Br)cc1` (centres undefined), the efficacy was 63.8%.
On to `O=C1NCN(c2ccccc2)C12CCN(CCCC(c1ccc(F)cc1)c1ccc(F)cc1)CC2`, for which the efficacy is 83.4%.
Turning to `OC(CCCN1CCCCC1)(c1ccccc1)c1ccccc1`, the efficacy was 50.3%.
Regarding `CN1CCCN(C(c2ccccc2)c2ccc(Cl)cc2)CC1` (centres undefined), the efficacy is 53.7%.
As to `Cc1cc(C(C)(C)C)cc(C)c1CC1=NCCN1`, the efficacy is 93.8%.
The same measure for `O=C(Nc1ccccc1)OCC(CN1CCCCC1)OC(=O)Nc1ccccc1` (centres undefined): 31.7%.
